A selection: hits, their analogues and other compounds. The true share with any hit is near 10%.
HEK293 tox: Cytotoxic Profiling in HEK 293 Cell Line of Diverse Libraries Using Quantitative High-Throughput Screening; HEK 293 viability, ATP luminescence (CellTiter-Glo), 48-72 h; Potency, µM (series often up to 115 µM), for inactives: top-dose activity change, negative = cytotoxicity, usual class: inhibitors; 6.6% of 94,000 active; note: nearly all actives have a fitted effect of over 60% in size
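qHTS cytotoxicity; HEK 293, 250 cells/well; compound pinned; 48 or 72 hr, 37 degree Celsius, 5% CO2, 95% humidity; CellTiter-Glo, 10 min RT; luminescence (ATP).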
3T3 cytotox: Cytotoxic Profiling in NIH 3T3 Cell Line of Diverse Libraries Using Quantitative High-Throughput Screening; Potency, µM (series often up to 96.7 µM), for inactives: at the top dose activity change, negative = cytotoxicity, hits mostly inhibitors; NIH 3T3 viability, CellTiter-Glo ATP luminescence, 48-72 h; 4.3% of 94,000 active; note: nearly all actives have a fitted effect of over 55% in size
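NIH 3T3 cells at 400 cells/well received 23 nL of compound by pintool and were incubated 48 or 72 h at 37 °C. Viability was read as ATP-coupled CellTiter-Glo luminescence.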
FLuc inh: Firefly luciferase inhibition profiling of diverse chemical library using quantitative high-throughput screening; purified P. pyralis luciferase, luminescence, biochemical; 2.5% of 76,000 active; Potency, µM (doses to about 115 µM), usual class: inhibitors; Luciferin 4-monooxygenase (Photinus pyralis), P08659; note: nearly all actives have a fitted effect of over 65% in size
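Biochemical qHTS: compound (6-point titration) added to 10uM D-luciferin plus 10uM ATP in Tris acetate pH 7.5 buffer with Mg, Tween-20 and BSA, then purified enzyme at 10nM; light output imaged.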
NPR1 antag: Natriuretic polypeptide receptor (hNpr1) antagonism - Primary qHTS | HEK293 hNpr1 GloSensor cGMP, ANP-stimulated luminescence | Potency, µM (highest dose often 46.3 µM), inactives show at the top dose activity change, negative = inhibition, usual class: inhibitors | Atrial natriuretic peptide receptor 1 (Homo sapiens), P16066 | AID 1347048, 2019 | 1.6% of 76,000 active; calls by dose curve; note: nearly all actives have a fitted effect of over 60% in size
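Compound pre-incubated 30 min at room temperature on GloSensor-loaded HEK293 cells stably carrying hNpr1 and the pGS-40F cGMP biosensor. Stimulation uses hNppA at 0.1 nM final; luminescence is taken at baseline and 20 min post-agonist.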
GPT2 inh: Primary qHTS assay for inhibitors of Glutamate pyruvate transaminase 2 (GPT2) | Alanine aminotransferase 2 (Homo sapiens), Q8TD30 | Recombinant GPT2, coupled pyruvate oxidase/HRP Amplex Red fluorescence | Potency, µM (top dose mostly 57.7 µM), inactives show at the top dose activity change, negative = inhibition, hits mostly inhibitors | 0.25% of 100,000 active | AID 1671188, 2021; note: nearly all actives have a fitted effect of over 60% in size
Target sequence (Q8TD30 whole entry, looked up): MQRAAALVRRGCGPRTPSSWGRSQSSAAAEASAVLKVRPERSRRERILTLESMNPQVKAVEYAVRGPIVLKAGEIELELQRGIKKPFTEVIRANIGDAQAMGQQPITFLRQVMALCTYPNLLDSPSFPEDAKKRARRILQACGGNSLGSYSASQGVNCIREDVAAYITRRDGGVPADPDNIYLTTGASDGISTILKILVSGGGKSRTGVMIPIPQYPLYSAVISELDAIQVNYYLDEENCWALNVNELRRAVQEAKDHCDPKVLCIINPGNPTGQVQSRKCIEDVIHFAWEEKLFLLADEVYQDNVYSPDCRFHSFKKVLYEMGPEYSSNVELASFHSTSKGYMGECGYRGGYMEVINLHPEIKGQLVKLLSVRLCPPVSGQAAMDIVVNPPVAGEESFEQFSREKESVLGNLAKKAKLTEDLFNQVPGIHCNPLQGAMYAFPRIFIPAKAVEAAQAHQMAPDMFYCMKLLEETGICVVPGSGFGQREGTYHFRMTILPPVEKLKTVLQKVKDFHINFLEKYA
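Inhibition is scored from Amplex Red fluorescence generated when pyruvate oxidase and HRP act on pyruvate released by GPT2. Reactions contain 10ng/uL enzyme, 250uM a-KG and 2mM L-alanine and run 30 min at room temperature.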
* hit, by the source's call; i = inactive; u = inconclusive; x = no result shown; [ ] = dose if it differs, or a comment. Unless noted, calls come from the whole dose curve; as a rule, active = well fitted curve in the direction sought with a large enough effect; inconclusive = small, poorly fitted or top-dose-only effect, or another doubt; inactive = no such curve, though single readings can be large; an effect the other way counts as inactive or inconclusive. % is set by controls: 0 for no effect and ±100 for the full control effect; potency is the fitted concentration of half-maximal effect.

SMILES | HEK293 tox | 3T3 cytotox | FLuc inh | NPR1 antag | GPT2 inh
Cc1cc(CN2CCn3c(nn(-c4ccc(C(F)(F)F)cc4)c3=O)C2)no1 | 89µM* | u | x | x | 2%
CC1(C)[C@H]2CC[C@@H](CNC(=O)c3cncc(Br)c3)[C@@H]1C2 | 79µM* | u | i | 5% | i
O=C(NC1CCCN(Cc2ccc(-c3cncnc3)cc2)C1)c1cccc(Cl)c1 (stereo not given) | u | -25% | x | x | i
COc1ccc(CN2CCOc3nc(Cc4ccccc4)ncc3C2=O)cc1 | u | u | i | -9%[70.6 µM] | u
OCc1ccc(-c2ccc3nnc(-c4ccccn4)n3n2)cc1 | i | 89µM* | i | 0%[70.6 µM] | -6%[88.5 µM]
O=C(Nc1cccc(F)c1)C1CCCN(Cc2cccc(-c3ccc(F)cc3F)c2)C1 (stereo not given) | 20µM* | 45µM* | x | x | -2%
COc1ccc(C2Cn3cnc(C(=O)N4CCC(C(=O)Nc5cccc(Cl)c5)CC4)c3CO2)cc1 (stereo not given) | u | -2% | 40µM* | -24% | i
COCCNc1ncccc1-c1noc([C@@H]2CCCN2Cc2cccc(C#N)c2)n1 | 71µM* | u | i | -2%[70.6 µM] | -5%[88.5 µM]
CCCc1cc(N2CCC(NCc3cc(F)c(F)c(F)c3)CC2)nc(C)n1 | 50µM* | u | i | 8% | 4%
COC(=O)c1ccc(NC(=O)Cn2nc3c(cc2=O)CN(C(C)=O)CC3)cc1 | u | u | i | 1% | -14%
COc1ccc2c(C)c(C(=O)N3CC(Oc4c(C)cccc4C)C3)oc2c1 | -17% | -19% | i | 5% | -7%[11.5 µM]
CCN1CC(CN(C)Cc2cn(-c3ccccc3C)nc2-c2ccc(OC)c(F)c2)CC1=O (stereo not given) | 22µM* | u | i | 0% | -2%
COc1ccc(-c2cnc3[nH]cc(CC(N)=O)c3c2)cc1OC | u | 10µM* | i | -2%[70.6 µM] | -1%[88.5 µM]
O=C(Cc1ccc(F)cc1)NC1CCN(Cc2ccc(-c3ccsc3)cc2)C1 (stereo not given) | u | u | x | x | -2%
Cc1ccc(Nc2ccnc(N3CCCC(C(=O)NC(C)C)C3)n2)cc1 (stereo not given) | u | u | x | x | -6%
CN1CCCN(C(=O)Cc2ccc(OC(F)(F)F)cc2)c2ccccc21 | u | 40µM* | i | -1% | 0%
CCOc1ccccc1NC(=O)C[C@H]1NC(=O)c2ccccc2NC1=O | -3% | i | i | -5% | 4%
Fc1ccc(CN2CCOC[C@H]2c2ncc(-c3ccc(Cl)s3)[nH]2)cc1 | 79µM* | u | i | u | -12%[88.5 µM]
Cn1ccc2c(C(=O)NCc3cccnc3)nc(-c3ccccc3C#N)cc21 | -18%[172 µM] | 25µM* | i | -6%[70.6 µM] | -5%[88.5 µM]
O=C(Nc1cccc(-c2ccc(F)cc2)c1)C1CCCN(C(=O)c2cccnc2)C1 (stereo not given) | u | u | i | -15% | 3%
Cc1ccc(CN2CCn3c(nn(-c4ccncc4)c3=O)C2)cc1 | u | u | i | 20µM* | 3%[88.5 µM]
COC[C@H]1NC(=O)CC[C@H]1C(=O)N1CCN(Cc2ccccc2)CC1 | i | u | i | -2% | u
Cc1ccc(-c2cc3c(=O)n(CCNC(=O)c4ccc5ccccc5n4)ccn3n2)c(C)c1 | u | u | u | u | i
COc1cccc(C(=O)N2CC(=O)N(Cc3c(OC)cccc3OC)CC(O)C2)c1 (stereo not given) | -9% | u | x | x | x
O=C(c1ccccc1F)N1CCn2c(nnc2-c2ccccc2)C1 | -16%[172 µM] | -22%[138 µM] | i | 0%[70.6 µM] | 4%[88.5 µM]
SMILES | HEK293 tox | 3T3 cytotox | FLuc inh | NPR1 antag | GPT2 inh
O=C(Cc1ccccn1)N1CCN(c2nccc(Nc3ccccc3F)n2)CC1 | u | u | x | x | i
COc1cc(F)ccc1-c1cc(C(=O)NCCc2cnc[nH]2)c2c(c1)N(C)CCO2 | u | 100µM* | i | 3%[70.6 µM] | -1%[88.5 µM]
CN(Cc1ccccc1)Cc1cc(C[C@@H]2C[C@H](NC(=O)C3CCC3)C2(C)C)no1 | 35µM* | u | i | u | u
CCOCC1(C)COc2ccc(C(=O)NCCc3ccccc3)cc2N1 (stereo not given) | u | u | 22µM* | -5%[70.6 µM] | -6%[88.5 µM]
COc1cc(-c2onc(C)c2C(=O)NCCCSC)cc(OC)c1OC | i | 5% | i | -27% | 4%
CC1CCC(NC(=O)C2CCN(c3cc(C(F)(F)F)ncn3)CC2)CC1 (stereo not given) | u | u | u | 2.2µM* | i
O=C1COCC2(CN1)CN(Cc1ccc(Cl)cc1)C2 | u | -4%[174 µM] | i | -10%[70.6 µM] | i
CN1C[C@@H](NC(=O)Nc2cccc(C#N)c2)C[C@H]1c1nc(-c2ccncc2)no1 | u | -32%[174 µM] | i | -11%[70.6 µM] | i
Cc1nn(CC(=O)O)c(=O)c2nc(-c3ccccc3)sc12 | -1% | i | i | 0% | i
O=C(NCC1CCN(c2cc(-c3ccc(F)cc3)[nH]n2)CC1)c1c[nH]c2ccccc12 | u | 32µM* | u | -27% | u
O=c1[nH]c(C2CCCN(Cc3ccccc3)C2)nn1-c1ccccc1 (stereo not given) | 100µM* | 89µM* | i | 16%[70.6 µM] | i
CCN1CCCC12Cc1ccccc1CN([S+](=O)([O-])c1ccccc1)C2 (stereo not given) | u | -21% | x | x | -3%
O=C1CCCCC(C(=O)N2CCc3ccccc3C2)N1 (stereo not given) | u | i | i | 5% | i
O=C(Cc1ccc(-n2cnnn2)cc1)N1CCC2(CC1)[C@H](O)C[C@@H]2O | i | 3% | i | 2% | i
CCNC(=O)[C@@H]1CCCN1[C@@H](C(=O)NC)C1CC1 | i | 2%[230 µM] | i | 0%[70.6 µM] | -7%[88.5 µM]
Cc1ccc(NC(=O)C2CCN(C(=O)c3ncn4c3COC(c3ccc(F)cc3)C4)CC2)cc1Cl (stereo not given) | u | u | 28µM* | -12% | i

Bioassay records as filed in PubChem BioAssay.
